Among the data in PubChem BioAssay (NCI) are growth values, retold here.

Several values for one entry are separate records, joined by “and”; a condition that tells them apart may be missing. Equal values may be shown once. This is part of a sample that, as a whole, favours compounds with a hit. Of some 83,000 tested, about 20% had one in any assay.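 Results are percent growth after 48 hours of single-concentration exposure. 100 means growth as in untreated cells, lower positive values show inhibition; negative values down to -100 show cell death.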 Unmarked numbers belong to inactive results. Activity calls are given as the source filed them. The calls were made as follows: active = growth percent below 10; inactive = the rest.

For the test, the system named is COLO 205 colon. The test is described as follows: NCI-60 one-dose screen, 48 h (100 = growth as untreated, 0 = no growth, -100 = all killed). The following applies: 10 µM unless noted.
For the compound `CCC(CCCN(CC)CCc1ccccc1)OC(=O)c1cc(OC)c(OC)c(OC)c1` (configuration not stated), the growth was 81.1%.
The figure for `CCC(CC)COC(=O)c1ccc(O)c(O)c1` is 95.7%; for `COC(=O)Nc1nc2ccc(C(=O)c3ccccc3)cc2[nH]1` it is 0.824% (active) and -17.1% (active) and -22.8% (active).
Under `CC(=O)ON=C1C=CC(=C(C#N)c2ccccc2)C=C1` stands 90.6%; under `NC(=O)/C=C/C(=O)c1c(Cl)cccc1Cl`, -89.6% (active); under `CCCCCCCCCCCCCCCC[N+](C)(CCO)Cc1cnc[nH]1` (configuration not stated), -100% (active).
In the case of `Oc1c(Br)cc(Cl)cc1C(c1cc(Cl)cc(Br)c1O)C(Cl)(Cl)Cl`, the growth was 59.2%.
The figure for `CC1OC2CC(=O)OC2C2=C1C(=O)c1c(O)cccc1C2=O` (configuration not stated) is -87.2% (active); for `CC(C)(C)c1ccc(O)c(C2CCCCC2)c1` it is 103%; for `Oc1c(Cl)cc(Cl)c2cccnc12` it is 99.9% and 85.2%.
In the case of `CCN(CC)CC(C)(C)C(=O)/C=C/c1ccc(Cl)c(Cl)c1`, the growth is -53.4% (active).
Under `CN(C)CCOc1ccc2c(c1)C(=O)/C(=C\c1ncc([N+](=O)[O-])n1C)C2` stands -91.9% (active); under `C/C=C1\SC(=S)NC1=O`, 104%.
The figure for `CCOC(=O)/C(=C\c1ccc(-c2ccccc2)cc1)C(C)=O` is 104%.
Under `N#CSCc1ccc(CSC#N)c(Cl)c1` stands 45%; under `CNC(=O)N/N=C/c1ccc([N+](=O)[O-])o1`, 109%.
Regarding `Cc1cc2nc(CS)[nH]c2cc1C`, the growth is 90.3%.
Under `N#CC1C(=O)SC2c3ccccc3C(=O)c3ccccc3C12` (configuration not stated) stands 107%.
Under `Nc1nc(N)c2c(ccc3c2ccn3Cc2cccc([N+](=O)[O-])c2)n1` stands -88.9% (active); under `Cn1c2c(c3ccccc31)CCN1C[C@@H]3CCCC[C@H]3C[C@@H]21`, -59.2% (active); under `Oc1c(Br)c(Br)c(O)c(Br)c1Br`, -34.4% (active).
The figure for `O=C(Nc1ccccc1)Oc1c(Cl)c(Cl)c(Cl)c(Cl)c1Cl` is 97.9% and 106%; for `Nc1ncnc2c1ncn2C1OC(CO)C(O)C1O` (configuration not stated) it is 121% and 100%.
As to `Nc1nc(N)c2nc(CNc3ccc(C(=O)NC(CCC(=O)O)C(=O)O)cc3)cnc2n1` (configuration not stated), the growth was 56.1% and 32.8%.
The figure for `O=C(CC1(O)C(=O)Nc2c(Cl)ccc(Cl)c21)c1ccc(Cl)cc1Cl` (configuration not stated) is 97.5%; for `O=C(/C=C\c1ccccc1)N1c2ccccc2CC1c1c[nH]c2ccccc12` (configuration not stated) it is 56.6%.
The figure for `CC1=CC(O)C2CC1C2(C)C` (configuration not stated) is 94.5% and 112%; for `CCN1/C(=C\c2cc[n+](CC)c3ccccc23)C=Cc2ccccc21` it is -35.2% (active).
For `CC(C)c1ccc2nc3ccc(C(=O)NCCN4CCN(c5ccccc5)CC4)cn3c(=O)c2c1`, the growth was 45.8%.
The figure for `O=C(O)C1C2CC3C(OC(=O)C31)C2Br` (configuration not stated) is 97.1% and 103%; for `NC(=S)N/N=C/c1ccc(Cl)s1` it is 105%; for `CCN(CC)CCOc1ccc(-c2nc3cc(Cl)ccc3s2)cc1` it is -73.9% (active).
